Measurements: the supplement of paper PMC10849652
Of roughly 7,900 targets only a part is listed; those with a hit were picked by preference. About 0.6% of all pairs of compound and target were hits.

Chain of UniProt Q53GQ0 (Q53GQ0 whole entry, looked up): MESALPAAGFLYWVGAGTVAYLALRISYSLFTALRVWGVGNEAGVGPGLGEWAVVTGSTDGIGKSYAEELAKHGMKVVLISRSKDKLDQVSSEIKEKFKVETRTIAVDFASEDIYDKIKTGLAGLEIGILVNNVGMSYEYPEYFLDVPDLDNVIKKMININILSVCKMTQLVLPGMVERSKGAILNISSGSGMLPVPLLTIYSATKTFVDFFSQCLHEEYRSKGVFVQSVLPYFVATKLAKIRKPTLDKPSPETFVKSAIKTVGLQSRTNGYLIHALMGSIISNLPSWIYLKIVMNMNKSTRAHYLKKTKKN
Chain of UniProt Q14527 (Q14527 whole entry, looked up): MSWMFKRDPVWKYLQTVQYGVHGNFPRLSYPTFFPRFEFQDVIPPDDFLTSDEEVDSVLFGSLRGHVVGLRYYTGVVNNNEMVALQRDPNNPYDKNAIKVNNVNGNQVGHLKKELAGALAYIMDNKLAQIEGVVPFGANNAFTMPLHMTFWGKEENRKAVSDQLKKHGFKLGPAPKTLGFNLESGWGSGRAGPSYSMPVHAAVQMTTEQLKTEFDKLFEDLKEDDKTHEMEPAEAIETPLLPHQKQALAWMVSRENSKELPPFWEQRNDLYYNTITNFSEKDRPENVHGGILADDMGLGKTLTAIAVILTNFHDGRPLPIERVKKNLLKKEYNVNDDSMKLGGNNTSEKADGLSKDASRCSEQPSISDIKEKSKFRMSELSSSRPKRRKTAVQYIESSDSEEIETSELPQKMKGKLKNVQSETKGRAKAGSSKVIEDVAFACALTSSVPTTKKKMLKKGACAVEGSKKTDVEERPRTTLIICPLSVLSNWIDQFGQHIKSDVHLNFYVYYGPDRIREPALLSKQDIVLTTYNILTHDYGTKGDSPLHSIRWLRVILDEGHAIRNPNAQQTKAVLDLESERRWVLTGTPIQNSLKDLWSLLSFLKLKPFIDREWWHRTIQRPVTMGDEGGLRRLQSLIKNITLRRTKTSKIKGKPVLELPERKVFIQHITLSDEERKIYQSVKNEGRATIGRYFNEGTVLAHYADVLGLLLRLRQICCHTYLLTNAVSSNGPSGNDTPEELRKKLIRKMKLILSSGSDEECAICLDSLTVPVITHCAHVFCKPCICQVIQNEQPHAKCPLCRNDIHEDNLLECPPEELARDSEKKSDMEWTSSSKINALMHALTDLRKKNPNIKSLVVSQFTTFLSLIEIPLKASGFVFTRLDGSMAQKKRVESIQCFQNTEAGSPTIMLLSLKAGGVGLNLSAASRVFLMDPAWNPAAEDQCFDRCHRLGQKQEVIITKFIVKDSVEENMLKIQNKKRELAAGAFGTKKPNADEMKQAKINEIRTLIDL
Chain of UniProt P50213 (P50213 whole entry, looked up): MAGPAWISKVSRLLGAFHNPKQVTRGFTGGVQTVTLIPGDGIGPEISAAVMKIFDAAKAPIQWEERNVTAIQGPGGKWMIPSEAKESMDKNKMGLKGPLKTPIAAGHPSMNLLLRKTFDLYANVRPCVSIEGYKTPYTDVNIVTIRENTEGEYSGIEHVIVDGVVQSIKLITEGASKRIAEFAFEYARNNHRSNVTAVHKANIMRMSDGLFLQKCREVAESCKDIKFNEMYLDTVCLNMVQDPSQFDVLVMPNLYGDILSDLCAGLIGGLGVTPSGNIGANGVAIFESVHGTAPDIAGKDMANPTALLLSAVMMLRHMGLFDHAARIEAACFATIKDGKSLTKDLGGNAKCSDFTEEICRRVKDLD
Chain of UniProt Q5SSJ5 (Q5SSJ5 whole entry, looked up): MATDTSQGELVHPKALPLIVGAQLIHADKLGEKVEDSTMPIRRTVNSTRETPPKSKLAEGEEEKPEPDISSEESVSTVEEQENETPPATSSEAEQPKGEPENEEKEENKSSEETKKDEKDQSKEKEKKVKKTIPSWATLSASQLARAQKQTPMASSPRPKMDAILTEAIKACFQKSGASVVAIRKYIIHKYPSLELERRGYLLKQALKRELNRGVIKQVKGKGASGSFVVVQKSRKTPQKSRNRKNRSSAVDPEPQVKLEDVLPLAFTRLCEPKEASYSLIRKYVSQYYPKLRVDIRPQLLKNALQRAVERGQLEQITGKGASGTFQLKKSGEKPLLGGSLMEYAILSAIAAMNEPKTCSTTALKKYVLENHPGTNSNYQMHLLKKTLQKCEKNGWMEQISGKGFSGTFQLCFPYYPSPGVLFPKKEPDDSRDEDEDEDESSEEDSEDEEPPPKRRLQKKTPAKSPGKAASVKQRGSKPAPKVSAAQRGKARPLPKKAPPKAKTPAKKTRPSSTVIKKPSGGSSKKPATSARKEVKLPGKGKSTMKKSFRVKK
Chain of UniProt Q9Y3I1 (Q9Y3I1 whole entry, looked up): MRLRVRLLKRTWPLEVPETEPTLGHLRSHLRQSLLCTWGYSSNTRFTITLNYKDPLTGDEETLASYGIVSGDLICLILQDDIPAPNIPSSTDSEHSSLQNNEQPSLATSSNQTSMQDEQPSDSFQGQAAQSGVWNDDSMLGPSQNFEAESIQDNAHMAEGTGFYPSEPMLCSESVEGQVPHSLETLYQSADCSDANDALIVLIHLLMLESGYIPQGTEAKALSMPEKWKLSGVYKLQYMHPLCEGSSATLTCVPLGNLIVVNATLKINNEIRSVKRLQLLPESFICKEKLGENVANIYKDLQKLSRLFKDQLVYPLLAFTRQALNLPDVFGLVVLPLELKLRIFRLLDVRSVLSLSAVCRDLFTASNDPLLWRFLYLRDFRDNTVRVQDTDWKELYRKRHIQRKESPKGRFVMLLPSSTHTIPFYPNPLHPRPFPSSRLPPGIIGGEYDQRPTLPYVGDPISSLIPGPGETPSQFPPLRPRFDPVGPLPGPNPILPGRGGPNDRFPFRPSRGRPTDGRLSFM
Chain of UniProt Q7Z4V5 (Q7Z4V5 whole entry, looked up): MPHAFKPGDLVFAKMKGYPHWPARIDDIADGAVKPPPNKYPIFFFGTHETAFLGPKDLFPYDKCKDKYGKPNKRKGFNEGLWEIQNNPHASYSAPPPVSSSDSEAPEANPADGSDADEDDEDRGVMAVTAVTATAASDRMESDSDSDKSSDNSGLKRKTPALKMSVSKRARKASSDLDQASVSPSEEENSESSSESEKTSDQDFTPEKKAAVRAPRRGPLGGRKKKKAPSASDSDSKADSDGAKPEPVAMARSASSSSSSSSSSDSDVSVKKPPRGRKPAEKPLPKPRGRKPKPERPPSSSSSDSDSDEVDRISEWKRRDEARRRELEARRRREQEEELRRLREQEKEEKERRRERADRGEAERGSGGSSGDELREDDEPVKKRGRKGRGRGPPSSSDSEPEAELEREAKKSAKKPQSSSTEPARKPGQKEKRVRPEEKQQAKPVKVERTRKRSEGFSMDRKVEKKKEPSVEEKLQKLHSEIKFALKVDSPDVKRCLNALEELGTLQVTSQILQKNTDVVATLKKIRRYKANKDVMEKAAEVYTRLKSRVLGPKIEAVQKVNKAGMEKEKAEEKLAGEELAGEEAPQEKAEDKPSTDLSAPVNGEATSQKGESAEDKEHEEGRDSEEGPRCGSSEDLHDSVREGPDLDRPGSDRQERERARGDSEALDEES
Chain of UniProt P04066 (P04066 whole entry, looked up): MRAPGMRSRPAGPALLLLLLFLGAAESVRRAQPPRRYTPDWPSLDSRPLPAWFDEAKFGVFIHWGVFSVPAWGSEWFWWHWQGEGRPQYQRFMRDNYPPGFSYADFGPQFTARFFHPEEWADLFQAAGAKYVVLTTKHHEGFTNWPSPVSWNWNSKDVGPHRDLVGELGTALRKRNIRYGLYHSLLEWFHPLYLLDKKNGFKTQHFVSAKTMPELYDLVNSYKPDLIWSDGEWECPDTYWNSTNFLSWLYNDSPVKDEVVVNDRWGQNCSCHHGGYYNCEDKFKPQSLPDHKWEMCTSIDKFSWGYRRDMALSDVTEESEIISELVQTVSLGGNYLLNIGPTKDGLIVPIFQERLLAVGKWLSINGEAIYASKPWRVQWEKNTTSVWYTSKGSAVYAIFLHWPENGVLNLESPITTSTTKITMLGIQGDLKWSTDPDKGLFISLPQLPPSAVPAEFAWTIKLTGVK
Chain of UniProt Q03013 (Q03013 whole entry, looked up): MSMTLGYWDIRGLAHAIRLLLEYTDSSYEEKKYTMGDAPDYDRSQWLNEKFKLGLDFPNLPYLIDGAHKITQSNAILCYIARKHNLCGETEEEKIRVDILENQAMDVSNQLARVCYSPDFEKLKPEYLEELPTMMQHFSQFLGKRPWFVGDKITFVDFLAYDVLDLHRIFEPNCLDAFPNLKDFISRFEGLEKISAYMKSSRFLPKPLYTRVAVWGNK
Chain of UniProt P60520 (P60520 whole entry, looked up): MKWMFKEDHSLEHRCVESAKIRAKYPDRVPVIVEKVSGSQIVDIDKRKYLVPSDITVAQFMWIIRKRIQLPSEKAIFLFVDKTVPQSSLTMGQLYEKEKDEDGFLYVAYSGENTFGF
Chain of UniProt P30519 (P30519 whole entry, looked up): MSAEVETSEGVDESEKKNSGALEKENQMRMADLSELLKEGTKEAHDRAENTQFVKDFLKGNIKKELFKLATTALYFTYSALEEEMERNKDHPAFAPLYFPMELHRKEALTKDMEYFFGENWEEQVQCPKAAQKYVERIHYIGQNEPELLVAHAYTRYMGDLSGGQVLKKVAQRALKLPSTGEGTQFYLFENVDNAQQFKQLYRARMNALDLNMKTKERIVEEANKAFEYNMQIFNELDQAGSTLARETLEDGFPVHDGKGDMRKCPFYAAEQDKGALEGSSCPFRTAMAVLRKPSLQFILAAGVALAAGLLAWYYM
Chain of UniProt Q53FT3 (Q53FT3 whole entry, looked up): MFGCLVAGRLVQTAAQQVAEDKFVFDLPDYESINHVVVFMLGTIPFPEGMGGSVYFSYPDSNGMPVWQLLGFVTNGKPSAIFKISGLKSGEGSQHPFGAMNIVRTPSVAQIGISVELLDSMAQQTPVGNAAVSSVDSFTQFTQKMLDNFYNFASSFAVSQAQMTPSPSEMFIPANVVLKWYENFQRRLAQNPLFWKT
Chain of UniProt P0CL80 (P0CL80 whole entry, looked up): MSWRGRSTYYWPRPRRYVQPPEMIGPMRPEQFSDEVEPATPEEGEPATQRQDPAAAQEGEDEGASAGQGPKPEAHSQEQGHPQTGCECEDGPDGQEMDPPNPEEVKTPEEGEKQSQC

Each target was assayed with CON(C)C(=O)N1N=C(c2cc(F)ccc2F)S[C@@]1(CCCN)c1ccccc1 [filanesib] (assay: log2 fold change, soluble protein after heating vs DMSO (PISA); higher = thermal stabilisation; K562 cells, 10 uM, 30 min; active = over 0.2 and 3.5 SD of the protein, either way, in both replicates (recomputed)).
Procedure, shortened: (§1)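 K562 cells at 2×10^6 cells/mL were treated with 10 μM compound for 30 min. Aliquots were heated for 3 min across 48°C-58°C, pooled, and extracted in PBS with 0.5% NP-40 at 4°C; soluble protein was the supernatant after 21,000xg for 90 min. Soluble protein was quantified by TMTpro 16plex LC-MS/MS with channel sums equalised, and reported as log2 fold change in thermal stability against DMSO controls, with values from duplicates.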
For GAPVD1 isoform 6 (UniProt Q14C86), the log2 fold change was 0.033 (inactive). IDH3A (UniProt P50213) was tested, and the log2 fold change was -0.067 (inactive). For GALNT4 (UniProt Q8N4A0), the log2 fold change was 0.066 (inactive). With HMOX2 (UniProt P30519) the log2 fold change was 0.085 (inactive). With HIP1R (UniProt O75146) the log2 fold change was -0.039 (inactive). GBF1 (UniProt Q92538) was tested, and the log2 fold change was 0.038 (inactive). In the case of HSD17B12 (UniProt Q53GQ0), the log2 fold change was -0.013 (inactive). In the case of GABPA (UniProt Q06546), the log2 fold change was -0.111 (inactive). With HTATIP2 isoform 3 (UniProt Q9BUP3) the log2 fold change was -0.091 (inactive). For HDDC2 (UniProt Q7Z4H3), the log2 fold change was -0.037 (inactive). For HLTF (UniProt Q14527), the log2 fold change was -0.004 (inactive). For GATD1 (UniProt Q8NB37), the log2 fold change was 0.022 (inactive). For HP1BP3 (UniProt Q5SSJ5), the log2 fold change was 0.145 (inactive). In the case of GTF3C4 (UniProt Q9UKN8), the log2 fold change was 0.034 (inactive). FUCA1 (UniProt P04066) was tested, and the log2 fold change was -0.057 (inactive). FAM91A1 (UniProt Q658Y4) was tested, and the log2 fold change was -0.059 (inactive). For GLRX3 (UniProt O76003), the log2 fold change was -0.056 (inactive). In the case of GAGE12F (UniProt P0CL80), the log2 fold change was 0.02 (inactive). In the case of HDGFL2 (UniProt Q7Z4V5), the log2 fold change was 0.056 (inactive). With GMEB2 (UniProt Q9UKD1) the log2 fold change was 0.04 (inactive). With GLYR1 (UniProt Q49A26) the log2 fold change was 0.125 (inactive). For FNTA (UniProt P49354), the log2 fold change was 0.069 (inactive). IFI30 (UniProt P13284) was tested, and the log2 fold change was 0.061 (inactive). In the case of GABARAPL2 (UniProt P60520), the log2 fold change was -0.01 (inactive). In the case of HIKESHI (UniProt Q53FT3), the log2 fold change was -0.063 (inactive). For GSTM4 (UniProt Q03013), the log2 fold change was 0.103 (inactive). In the case of FIS1 (UniProt Q9Y3D6), the log2 fold change was -0.008 (inactive). For IDI1 isoform 2 (UniProt Q13907), the log2 fold change was 0.026 (inactive). With HNRNPH1 (UniProt P31943) the log2 fold change was 0 (inactive). For HIST2H3A (UniProt Q71DI3), the log2 fold change was 0.268 (inactive). With FHOD1 (UniProt Q9Y613) the log2 fold change was 0.084 (inactive). In the case of GLUD1 (UniProt P00367), the log2 fold change was -0.118 (inactive). For FBXO7 (UniProt Q9Y3I1), the log2 fold change was -0.069 (inactive). With HIC2 (UniProt Q96JB3) the log2 fold change was 0.226 (inactive). With FUBP3 (UniProt Q96I24) the log2 fold change was 0.055 (inactive).

Each target was assayed with CO[C@H]1C[C@@H]2CC[C@@H](C)[C@@](O)(O2)C(=O)C(=O)N2CCCC[C@H]2C(=O)O[C@H]([C@H](C)C[C@@H]2CC[C@H](n3cnnn3)[C@H](OC)C2)CC(=O)[C@H](C)/C=C(\C)[C@@H](O)[C@@H](OC)C(=O)[C@H](C)C[C@H](C)/C=C/C=C/C=C/1C [zotarolimus] in the same assay as above.
Procedure, shortened: as §1
For GAPVD1 isoform 6 (UniProt Q14C86), the log2 fold change was 0.055 (inactive). With IDH3A (UniProt P50213) the log2 fold change was 0.007 (inactive). With GALNT4 (UniProt Q8N4A0) the log2 fold change was -0.017 (inactive). HMOX2 (UniProt P30519) was tested, and the log2 fold change was 0.027 (inactive). For HIP1R (UniProt O75146), the log2 fold change was -0.034 (inactive). In the case of GBF1 (UniProt Q92538), the log2 fold change was 0.008 (inactive). With HSD17B12 (UniProt Q53GQ0) the log2 fold change was 0.03 (inactive). For GABPA (UniProt Q06546), the log2 fold change was 0.063 (inactive). With HTATIP2 isoform 3 (UniProt Q9BUP3) the log2 fold change was 0.364 (active). For HDDC2 (UniProt Q7Z4H3), the log2 fold change was 0.049 (inactive). For HLTF (UniProt Q14527), the log2 fold change was -0.042 (inactive). GATD1 (UniProt Q8NB37) was tested, and the log2 fold change was -0.004 (inactive). In the case of HP1BP3 (UniProt Q5SSJ5), the log2 fold change was -0.003 (inactive). For GTF3C4 (UniProt Q9UKN8), the log2 fold change was 0.019 (inactive). With FUCA1 (UniProt P04066) the log2 fold change was -0.025 (inactive). In the case of FAM91A1 (UniProt Q658Y4), the log2 fold change was 0.029 (inactive). GLRX3 (UniProt O76003) was tested, and the log2 fold change was 0.056 (inactive). For GAGE12F (UniProt P0CL80), the log2 fold change was -0.054 (inactive). In the case of HDGFL2 (UniProt Q7Z4V5), the log2 fold change was -0.025 (inactive). In the case of GMEB2 (UniProt Q9UKD1), the log2 fold change was 0.03 (inactive). In the case of GLYR1 (UniProt Q49A26), the log2 fold change was -0.04 (inactive). In the case of FNTA (UniProt P49354), the log2 fold change was 0.019 (inactive). For IFI30 (UniProt P13284), the log2 fold change was 0.06 (inactive). In the case of GABARAPL2 (UniProt P60520), the log2 fold change was -0.036 (inactive). With HIKESHI (UniProt Q53FT3) the log2 fold change was 0.026 (inactive). GSTM4 (UniProt Q03013) was tested, and the log2 fold change was 0.084 (inactive). For FIS1 (UniProt Q9Y3D6), the log2 fold change was 0.153 (inactive). In the case of IDI1 isoform 2 (UniProt Q13907), the log2 fold change was 0.033 (inactive). For HNRNPH1 (UniProt P31943), the log2 fold change was 0.091 (inactive). For HIST2H3A (UniProt Q71DI3), the log2 fold change was -0.167 (inactive). In the case of FHOD1 (UniProt Q9Y613), the log2 fold change was 0.095 (inactive). For GLUD1 (UniProt P00367), the log2 fold change was -0.007 (inactive). For FBXO7 (UniProt Q9Y3I1), the log2 fold change was -0.026 (inactive). For HIC2 (UniProt Q96JB3), the log2 fold change was -0.012 (inactive). In the case of FUBP3 (UniProt Q96I24), the log2 fold change was -0.072 (inactive).
